Experimental findings from PubChem BioAssay AID651635 (National Center for Advancing Translational Sciences (NCATS), 2012) are described below.

Structures are written as SMILES. Screen size: about 400,000 compounds; about 1,900 (0.47%) were called active. Another 14% or so got no clear call; they are omitted. Calls come from the whole dose curve; as a rule, active = well fitted cell-killing curve with a large enough effect; inconclusive = small, poorly fitted or top-dose-only effect, or effect the other way; inactive = no such curve, though single readings can be large or run the other way. For the sample, actives were picked, then their nearest neighbours and some compounds at random.
Potency is the fitted concentration of half-maximal effect.

A short description of the experiment: Viability Counterscreen for Primary qHTS for Inhibitors of ATXN expression. Note: nearly all actives have a fitted effect of over 40% in size. Particulars: S2 cells (HEK-293 line with an ATXN2-luciferase reporter) viability, CellTiter-Fluor protease fluorescence, 24 h; series mostly up to 56.7 µM; activity change, negative = cytotoxicity: at the top concentration.
`CCCCC1C(=O)NC(=O)N(C2CCCCC2)C1=O` (stereo not given): the “activity change, negative = cytotoxicity” value is -8.69% (inactive).
`CN(Cc1cccc2ncccc12)C(=O)c1cnn(-c2nccc(-c3ccccc3F)n2)c1C1CC1`: the Potency was 22.4 µM (active).
As for `Cc1ccc(Cl)cc1N1CCN(C(=O)C2CCC(CNS(=O)(=O)c3cccs3)CC2)CC1` (stereo not given), the “activity change, negative = cytotoxicity” value was -31.8% (inactive).
Regarding `CC[N+]1(CCOC(=O)C(O)(c2ccccc2)c2ccccc2)CCCCC1`, the “activity change, negative = cytotoxicity” value was 16.1% (inactive).
As to `CCOP(=O)(OCC)C(O)c1ccc(OC)cc1OC` (stereo not given), the “activity change, negative = cytotoxicity” value was -10.4% (inactive).
For the molecule `CC(C)=C[C@@H]1[C@@H](C(=O)OCc2coc(Cc3ccccc3)c2)C1(C)C`, the “activity change, negative = cytotoxicity” value is 9.08% (inactive).
Still for that read-out and setting: in the case of `Cc1ccc(Cn2nnnc2CN2CCC(n3nnc4ccccc43)CC2)cc1` it was -3.67% (inactive); in that of `CC(=CCOc1ccc2ccc(=O)oc2c1)C1=CC(=O)C(C)(C)O1`, -34.9% (inactive); in that of `CN(C)c1ccc(/C=C2\CC3C4CC=C5CC(O)CCC5(C)C4CCC3(C)C2=O)cc1` (stereo not given), -18.1% (inactive).
As to `Cc1ccc(N2C(=O)NC(=O)C(CCc3ccncc3)(Cc3cccc(Cl)c3Cl)C2=O)cc1` (stereo not given), the “activity change, negative = cytotoxicity” value was -29.8% (inactive).
Regarding `Cc1cc(OCc2cc(C(=O)O)oc2C)c2c3c(c(=O)oc2c1)CCCC3`, the “activity change, negative = cytotoxicity” value was 7.94% (inactive).
On the same count and under the same terms, in the case of `Cc1ccsc1C(=O)C1CCCN(Cc2ccc(O)cc2)C1` (stereo not given) it was -7.9% (inactive); in that of `CCC(=NCCc1ccccc1)c1c(O)n(C2CCCCC2)c(=O)[nH]c1=O`, -28.9% (inactive).
For the molecule `CO[C@]12CC[C@@]3(C[C@@H]1[C@](C)(O)C(C)(C)C)[C@@H]1Cc4ccc(O)c5c4[C@@]3(CCN1CC1CC1)[C@H]2O5`, the Potency was 35.5 µM (active).
With `CC(Cc1ccccc1)NCCC(c1ccccc1)c1ccccc1` (stereo not given), the Potency was 20 µM (active).
The same measure, in the same setting: the entry for `COc1cccc(-c2ccc(O)c(CNC3CN4CCC3CC4)c2)n1` (stereo not given) is “inactive”.
Regarding `O=P1(N(CCCl)CCCl)NC(OO)CCO1` (stereo not given), the “activity change, negative = cytotoxicity” value is 3.6% (inactive).
Same read-out and setting: in the case of `CC1=C(C(=O)O)N2C(=O)[C@@H](N)[C@H]2SC1` it was 3.3% [at 25.4 µM] (inactive).
`O=c1[nH]c2ccccc2n1C1CCN(C(c2ccnc3ccccc23)c2nnnn2Cc2ccccc2)CC1` (stereo not given): the Potency was 12.6 µM (active).
Regarding `CCCOC(=O)c1cncn1C(C)c1ccccc1` (stereo not given), the Potency entry was “inactive”.
